The source of these data is PubChem BioAssay AID2472 (National Center for Advancing Translational Sciences (NCATS), 2010).

The whole screen tested about 290,000 compounds, of which about 2,000 (0.69%) were called active. Rule as the data show it: active = activity change below about -30%; inactive = the rest, inconclusive results apart. Shown is part of a subset that was picked to be rich in actives.
% is scaled to controls: 0 for no effect and ±100 for the full control effect.

The nature of this experiment: qHTS Assay for Inhibitors of Fructose-1,6-bisphosphate Aldolase from Giardia Lamblia: Coupling assay counterscreen. As to conditions: coupling enzyme system counterscreen, AmpLite Red fluorescence; at 58.2 µM (top of the series). A digest of the protocol: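 Counterscreen of the coupled detection system alone, without aldolase: glyceraldehyde-3-phosphate coupling enzymes plus AmpLite Red readout. Compounds at 57.5 uM final, 10 min RT preincubation, 20 min RT reaction, fluorescence 525/598 nm.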
On the technique in general: In qHTS, concentration-response curves come from the screen itself.
As to `COc1ccc(NC(=O)CCn2ccnc2)c(OC)c1`, the activity change, negative = inhibition was 5.46% (inactive). As for `COc1cccc(CNC(=O)CCC2CCCN(Cc3ccc(OC(F)F)cc3)C2)c1` (stereo unspecified), the figure is 5.02% (inactive); as for `COc1cccc([C@@H]2Oc3ccc(Br)cc3C(=O)[C@H]2OC(=O)NCc2ccc3c(c2)OCO3)c1`, 1.06% (inactive). For `CCOC(=O)C1CCCN(S(=O)(=O)c2ccc(-n3cnnn3)c(C)c2)C1` (stereo unspecified), the activity change, negative = inhibition is 2.06% (inactive). Regarding `C=C1CCN(Cc2ccc(OC)cc2)S(=O)(=O)c2ccccc21`, the activity change, negative = inhibition was -9.95% (inactive). Take `CCCc1c(C(=O)Nc2ccc(F)cc2)cnn1-c1ccccc1`: the activity change, negative = inhibition was -6.8% (inactive). As to `Cc1ccc(OCC(=O)NC(C)c2ccccc2)c([N+](=O)[O-])n1` (stereo unspecified), the activity change, negative = inhibition is 0.28% (inactive). In the case of `COc1ccc(C2=Nn3c(nnc3-c3ccccc3O)SC2)cc1`, the activity change, negative = inhibition was -2.11% (inactive). With `C=CCOc1ccccc1/C=N/NC(=O)Cc1ccccc1` the figure was 3.68% (inactive). Regarding `CC[N+](C)(CC)CCC[n+]1c(-c2ccccc2)c2cc(N)ccc2c2ccc(N)cc21`, the activity change, negative = inhibition is -38.7% (active). On to `CC(C)CC[n+]1ccn(C2=C([O-])c3ccccc3C(=O)/C2=N\S(=O)(=O)c2ccccc2)c1`, for which the activity change, negative = inhibition is -54.9% (active). As for `CC(C)CNC(=S)NC(=O)c1ccc(Cl)cc1`, the activity change, negative = inhibition was -5.21% (inactive).

On to `COC(=O)CC1c2ccccc2C(Cc2ccc(OC)cc2)=C(C)N1C(=O)OC` (stereo unspecified), for which the activity change, negative = inhibition is -0.16% (inactive). As for `CC(=O)n1c(C=Nc2ccccc2)c(O)c2ccccc21`, the figure is 0.601% (inactive); as for `COc1ccc(C2Nc3ccccc3C(=O)N2c2ccc(F)cc2)cc1Cn1nnc2ccccc21` (stereo unspecified), 2.84% (inactive); as for `NNC(=O)c1oc2nc(-c3ccccc3)cc(-c3ccco3)c2c1N`, -5.04% (inactive).

In the case of `Cc1cc2c(c(=O)n1Cc1ccccc1)C1O[C@](CCCCN3C(=O)c4ccccc4C3=O)(Cc3ccccc31)O2`, the activity change, negative = inhibition is -1.41% (inactive).

Regarding `CCCCN(CC)C(=O)C1CCCN(S(=O)(=O)c2cccc3nsnc23)C1` (stereo unspecified), the activity change, negative = inhibition was -1.17% (inactive).

As to `O=C(CN1C(=O)COc2ccccc21)NCCN1CCc2ccccc2C1`, the activity change, negative = inhibition was -31.2% (active).

With `CCOC(=O)c1cc2occc2n1CC(=O)NC1CCC(C)CC1` (stereo unspecified), the activity change, negative = inhibition is -0.298% (inactive). In the case of `CCOC(=O)c1c(C)[nH]c2c1-c1ccccc1C(=O)C2=O`, the activity change, negative = inhibition was -46.9% (active). For `O=C(Nc1ccc2nccnc2c1)c1ccco1`, the activity change, negative = inhibition was -1.38% (inactive).

Take `CC(=O)Nc1ccc(N2C(=O)C3C4C=CC(CC4)C3C2=O)cc1` (stereo unspecified): the activity change, negative = inhibition is -0.366% (inactive). Consider `CCOc1ccc2[nH]c(=O)c(C(c3nnnn3CCOC)N3CCOCC3)cc2c1` (stereo unspecified), for which the activity change, negative = inhibition was -2.27% (inactive). Take `Cc1cccc(C(=O)Nc2nnc(S(=O)(=O)N3CCCCCC3)s2)c1`: the activity change, negative = inhibition is -16.7% (inactive).

For `CC(C)Oc1c(Br)cc(Br)cc1/C=N/NC(N)=S`, the activity change, negative = inhibition is -0.43% (inactive).

Consider `COc1cccc(C(=O)CC(=O)C(=O)Nc2ccc([N+](=O)[O-])cc2C)c1`, for which the activity change, negative = inhibition was -0.191% (inactive). As for `Cc1cccc2c3c(ccc12)C1=C(C(=O)C3=O)C(C)CO1` (stereo unspecified), the figure is -60.2% (active); as for `CCCc1cc(=S)n2c([nH]c3ccccc32)c1C#N`, -7.83% (inactive); as for `COCc1cc(C)n(CC(=O)NCC2CCCO2)c(=O)c1C#N` (stereo unspecified), 0.717% (inactive). As to `CNC(=S)NNC(=O)c1oc2nc(-c3ccccc3)cc(-c3ccco3)c2c1N`, the activity change, negative = inhibition is -33.1% (active). `COc1c(O)c2c(=O)cc(OC)c3c4c(OC)cc(=O)c5c(O)c(OC)c6c(c(c1C[C@@](C)(O)[C@H]6C(C)=O)c23)c54`: the activity change, negative = inhibition was -12.5% (inactive). Consider `CC(=O)NC1CCN(CC(=O)Nc2nccs2)CC1`, for which the activity change, negative = inhibition is -1.15% (inactive). Take `O=C1C2C(c3ccccc3)CC=CC2C(c2ccoc2)N1Cc1ccccc1` (stereo unspecified): the activity change, negative = inhibition is 8.25% (inactive). On to `CN(C)C(=O)CSc1n[nH]c(-c2ccco2)n1`, for which the activity change, negative = inhibition was -32.9% (active). With `Cc1ccccc1-n1nc(C)c2cc(C(=O)NC3CC3)sc21` the figure was 5.2% (inactive). As for `C#CCN1C(=O)C(O)(CC(=O)c2cc(OC)ccc2OC)c2ccccc21` (stereo unspecified), the figure is 2.24% (inactive). As for `CCN(CC)CCn1c(N)c(S(=O)(=O)c2ccccc2)c2nc3ccccc3nc21`, the figure is 2.05% (inactive). With `CS(=O)(=O)c1sc2nc(-c3ccccc3)cc(-c3ccccc3)c2c1N`, the activity change, negative = inhibition was 1.12% (inactive). As to `CCN(CC)c1ccc(/C=N/Nc2nc(C)cc(C)n2)c(O)c1`, the activity change, negative = inhibition is -8.39% (inactive). Turning to `COc1ccc(N2CCN(C(C)=C3C(=O)c4ccccc4C3=O)CC2)cc1`, the activity change, negative = inhibition is -5.52% (inactive). With `NS(=O)(=O)c1cccc(NC(=O)CC23CC4CC(CC(Br)(C4)C2)C3)c1` the figure was -0.295% (inactive); with `N#Cc1c(N)sc2c1CCN(C(=O)OCc1ccccc1)C2`, -39.2% (active); with `O=Cc1cn(-c2ccccc2)nc1-c1ccccn1`, 0.364% (inactive).

With `Oc1cc2c(cc1O)CN(C(=S)NCCc1ccc(Cl)cc1)CCC2`, the activity change, negative = inhibition was -10.5% (inactive).

Regarding `C=C(C)CNC(=S)N/N=C/c1ccccc1OCC(=O)O`, the activity change, negative = inhibition was 7.3% (inactive).
